According to PubChem BioAssay (NCI):
Where “and” joins values, the source holds several entries; their conditions need not be identical. Equal values may be shown once. Compounds without any hit were thinned out: in the full panel of roughly 79,000, 15% have a hit. A structure can be active in one record and inactive in another. Calls of active or inactive are those of the source. Cut-off read from the data, not from the text of the source: active = growth inhibition above about 70%; inactive = the rest.

Assays:
[1] = NCI Yeast Anticancer Drug Screen. Data for the rad50 strain (AID 155);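 note: 0% = growth of vehicle-only cultures of the same strain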; settings: S. cerevisiae rad50 strain growth inhibition, stronger effect = higher value
Procedure, shortened: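 Cells are treated with compound, grown, and their growth is then scored against vehicle-only cultures of the same repair-deficient yeast strain.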

[2] = NCI Yeast Anticancer Drug Screen. Data for the mec2-1 strain (AID 157); settings: S. cerevisiae mec2-1 strain, stronger effect = higher value
Procedure, shortened: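 Yeast mec2-1 mutant treated with compound. Readout: growth inhibition vs vehicle controls.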

[3] = NCI Yeast Anticancer Drug Screen. Data for the sgs1 mgt1 strain (AID 161);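 note: 0% = growth of cultures given vehicle only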; settings: S. cerevisiae sgs1 mgt1 strain, stronger effect = higher value
Procedure, shortened: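 Test agents were incubated with a DNA-repair-mutant yeast strain. Growth was then read and compared against vehicle-treated controls.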

[4] = NCI Yeast Anticancer Drug Screen. Data for the cln2 rad14 strain (AID 165);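 note: 0% = growth equal to vehicle treated cultures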; settings: S. cerevisiae cln2 rad14 strain, stronger effect = higher value
Procedure, shortened: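 cln2 rad14 yeast strain; compound exposure; growth inhibition read vs vehicle controls.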

[5] = NCI Yeast Anticancer Drug Screen. Data for the bub3 strain (AID 167); settings: S. cerevisiae bub3 mutant strain, stronger effect = higher value
Procedure, shortened: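 Part of a panel of yeast mutants defective in DNA damage repair or cell cycle regulation. Each strain is grown with compound, and inhibition is calculated relative to solvent-treated cultures.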

[6] = NCI Yeast Anticancer Drug Screen. Data for the mlh1 rad18 strain (AID 175); settings: S. cerevisiae mlh1 rad18 strain growth inhibition, stronger effect = higher value
Procedure, shortened: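 Yeast w/ defined DNA-repair lesions; compound exposure; growth vs vehicle controls → % inhibition.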

[7] = at 5.0 µM (retest, dose inferred, filed as 0.5)
[8] = at 50.0 µM (retest, dose inferred, filed as 5.0)

Row | Structure (SMILES) | growth inhibition [1, 7] | growth inhibition [1, 8] | growth inhibition ([1]; at 50.0 µM) | growth inhibition [2, 7] | growth inhibition [2, 8] | growth inhibition ([2]; at 50.0 µM) | growth inhibition [3, 7] | growth inhibition [3, 8] | growth inhibition ([3]; at 50.0 µM) | growth inhibition [4, 7] | growth inhibition [4, 8] | growth inhibition ([4]; at 50.0 µM) | growth inhibition [5, 7] | growth inhibition [5, 8] | growth inhibition ([5]; at 50.0 µM) | growth inhibition [6, 7] | growth inhibition [6, 8] | growth inhibition ([6]; at 50.0 µM)
1 | CN1C(=O)CC[C@@]2(C)C1=CC[C@H]1[C@@H]3CC[C@H](O)[C@@]3(C)CC[C@@H]12 | 7% (inactive) | 64% (inactive) | -9.15% (inactive) | 0% (inactive) | 43% (inactive) | 14.9% (inactive) | 12% (inactive) | 79% (active) | 55% (inactive) | 13% (inactive) | 40% (inactive) | -3.4% (inactive) | 3% (inactive) | 63% (inactive) | 62.1% (inactive) | 6% (inactive) | 52% (inactive) | 15.1% (inactive)
2 | CCOP(=O)(OCC)/C(C#N)=C/c1cccc(Cl)c1 | 1% (inactive) | 94% (active) | 90.5% (active) | -1% (inactive) | 96% (active) | 91.8% (active) | 5% (inactive) | 94% (active) | 90.8% (active) | 14% (inactive) | 94% (active) | 88.2% (active) | -6% (inactive) | 96% (active) | 89.8% (active) | 6% (inactive) | 96% (active) | 89.3% (active)
3 | [Cl][Hg][Cl].c1ccc(CSc2ccccc2)cc1 | 99% (active) | 99% (active) | 99% (active) | 100% (active) | 100% (active) | 99.7% (active) | 100% (active) | 99% (active) | 99.3% (active) | 99% (active) | 99% (active) | 99.4% (active) | 99% (active) | 99% (active) | 99.2% (active) | 99% (active) | 99% (active) | 99.5% (active)
4 | c1ccc2c[n+](CCCCCCCCCC[n+]3ccc4ccccc4c3)ccc2c1 | 67% (inactive) | 95% (active) | 89.2% (active) | 70% (active) | 98% (active) | 91.2% (active) | 79% (active) | 98% (active) | 90.5% (active) | 68% (inactive) | 98% (active) | 83.7% (active) | 88% (active) | 99% (active) | 91.3% (active) | 72% (active) | 94% (active) | 88.1% (active)
5 | CCCCCCCC1(c2ccc(N)cc2)CCC(=O)NC1=O (configuration not stated) | 31% (inactive) | 36% (inactive) | 73% (active) | 0% (inactive) | 61% (inactive) | 27.9% (inactive) | 8% (inactive) | 96% (active) | 54.2% (inactive) | -8% (inactive) | 26% (inactive) | 33.8% (inactive) | 0% (inactive) | 21% (inactive) | 56% (inactive) | -2% (inactive) | 35% (inactive) | 37.1% (inactive)
6 | O=C1c2ccccc2-c2cccc3cccc1c23 | 3% (inactive) | -52% (inactive) | -13.8% (inactive) and 32.1% (inactive) | -12% (inactive) | -26% (inactive) | 4.65% (inactive) and 0.55% (inactive) | -9% (inactive) | -40% (inactive) | -14.2% (inactive) and -19.6% (inactive) | -6% (inactive) | -17% (inactive) | -0.75% (inactive) and 63.6% (inactive) | -15% (inactive) | -88% (inactive) | -2.35% (inactive) and 10.1% (inactive) | -1% (inactive) | -39% (inactive) | -6.8% (inactive) and 24.3% (inactive)
7 | CCCCC(CC)CNP(=S)(NCC(CC)CCCC)NCC(CC)CCCC (configuration not stated) | -3% (inactive) | 37% (inactive) | 58.9% (inactive) | -3% (inactive) | 30% (inactive) | 9.55% (inactive) | -4% (inactive) | 27% (inactive) | 6.25% (inactive) | -2% (inactive) | 20% (inactive) | 35.8% (inactive) | -5% (inactive) | 37% (inactive) | 13.4% (inactive) | -5% (inactive) | 33% (inactive) | 69.1% (inactive)
8 | CN(C)CC1CCCCC1=O (configuration not stated) | -169% (inactive) | 36% (inactive) | 73.7% (active) and 1.45% (inactive) and -1.35% (inactive) | -52% (inactive) | -24% (inactive) | 56.2% (inactive) and -13.8% (inactive) and -15.9% (inactive) | -67% (inactive) | -6% (inactive) | 47.4% (inactive) and -15.4% (inactive) and -9.6% (inactive) | -77% (inactive) | 3% (inactive) | 59.5% (inactive) and 8.3% (inactive) and 0.7% (inactive) | -69% (inactive) | -26% (inactive) | 35% (inactive) and -23.4% (inactive) and -3.6% (inactive) | -131% (inactive) | -38% (inactive) | 71.9% (active) and 18.1% (inactive) and 5.25% (inactive)
9 | CCOP(=O)(Oc1ccc([N+](=O)[O-])cc1)c1ccccc1C(C)C (configuration not stated) | 11% (inactive) | 49% (inactive) | 90.8% (active) | 25% (inactive) | 70% (active) | 90.8% (active) | -11% (inactive) | 92% (active) | 95.6% (active) | 40% (inactive) | 34% (inactive) | 95.6% (active) | 12% (inactive) | 49% (inactive) | 96.8% (active) | -11% (inactive) | 77% (active) | 96.7% (active)
